PubChem BioAssay AID602244 (Sanford-Burnham Center for Chemical Genomics, 2012)
Hit rate of the full screen: of about 360,000 compounds, about 1,300 (0.36%) were called active. This is one part of a sample in which actives are shown more often than they occur. No stated cut-off is given here; in the data, active means inhibition above about 34% (passing the limit was not always enough); inactive means the rest.

molecular target: C-X-C chemokine receptor type 6 (Homo sapiens) (UniProt O00574); assay: CXCR6 receptor inhibitors, primary screen, cell-based, beta-arrestin, luminescence, CHO-K1 PathHunter, 1536-well (AID 602244); settings: at 20 µM, hits give high values;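 further: antagonist mode with CXCL16 agonist at 10 nM final; 0% = 10 nM CXCL16 with DMSO and 100% = unstimulated wells without agonist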
Sequence (O00574 whole entry, looked up): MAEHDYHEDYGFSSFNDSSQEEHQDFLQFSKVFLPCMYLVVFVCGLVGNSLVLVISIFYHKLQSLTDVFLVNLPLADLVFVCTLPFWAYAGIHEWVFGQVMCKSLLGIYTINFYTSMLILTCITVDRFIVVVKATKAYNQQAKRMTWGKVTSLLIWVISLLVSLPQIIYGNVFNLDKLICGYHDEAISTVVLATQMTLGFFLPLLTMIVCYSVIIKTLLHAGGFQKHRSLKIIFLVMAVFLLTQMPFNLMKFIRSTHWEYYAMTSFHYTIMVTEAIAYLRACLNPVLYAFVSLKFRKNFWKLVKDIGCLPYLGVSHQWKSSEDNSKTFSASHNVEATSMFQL

Row | Compound | inhibition
1 | COc1ccc(S(=O)(=O)NCc2ccc(C(=O)N3CCC4(CC3)OCCO4)cc2)cc1 | 3.3% (inactive)
2 | Oc1cc2c(cc1CN1CCN(c3ccccc3)CC1)OCO2 | 5.6% (inactive)
3 | O=C(N/N=C/c1c(O)n(Cc2ccccc2)c(=O)[nH]c1=O)c1ccccc1 | 7.9% (inactive)
4 | CNC(=O)O/N=C(\N)Cc1csc2ccc(Cl)cc12 | 0% (inactive)
5 | C=CCN1C(=O)C2(C(C(=O)OCC)=C(N)Oc3c2c(=O)oc2ccccc32)c2ccccc21 (stereo not given) | -2.4% (inactive)
6 | CC(=O)OC1C2(CC3N4C(=O)C5(CO)SSC4(CC31O)C(=O)N5C)OC(C)C(C)(C)C2=O (stereo not given) | 99.4% (active)
7 | O=C1NC(=O)C(CCOc2ccccc2)(CCc2ccccc2)C(=O)N1 | -10% (inactive)
8 | Cn1c(O)c(C=NCCCC(=O)O)c(=O)n(C)c1=O | -3.2% (inactive)
9 | Cc1cccc(N2C(=O)NC(=O)/C(=C\c3cnn(-c4ccccc4)c3)C2=O)c1 | 51.1% (active)
10 | Cc1cc(C)cc(NC(=S)NC2CC3CCCC(C2)N3Cc2cccs2)c1 (stereo not given) | 3.2% (inactive)
11 | Cc1ccc(-c2nn(CCC#N)cc2C(=O)O)cc1C | 9.5% (inactive)
12 | CCCCC(=O)N/N=C/c1c(O)n(CC)c(=S)n(CC)c1=O | 58.7% (active)
13 | CCCC[N+]1(C)C2CC(OC(=O)C(CO)c3ccccc3)CC1C1OC12 (stereo not given) | 0.8% (inactive)
14 | CCOC(=O)C1=C(C)OC(N)=C(C(=O)OC)C12C(=O)Nc1ccc(Br)cc12 (stereo not given) | 9.8% (inactive)
15 | C/C=C/CC1(CC)C(=O)NC(=S)NC1=O | -5.1% (inactive)
